95 compounds from PubChem BioAssay AID793 (The Scripps Research Institute Molecular Screening Center, 2007) can be followed below.

Among all 140,000 compounds or so, about 1,400 (1%) were called active. The full list was thinned out, with actives kept by preference. Unmarked numbers belong to inactive results. Cut-off read from the data, not from the text of the source: active = inhibition above about 17%; inactive = the rest.

The target in this test is Neuropeptide Y receptor type 2 (Homo sapiens) (UniProt P49146). In words: NPY-Y2 receptor antagonists, primary screen, cell-based (AID 793).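 Note: 0% = vehicle with agonist challenge and 100% = reference antagonist with challenge.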 Conditions: NPY-Y2 expressing cells, antagonist mode; at 2.7 µM; hits give high values.
Neuropeptide Y receptor type 2 (Homo sapiens), sequence (P49146 whole entry, looked up): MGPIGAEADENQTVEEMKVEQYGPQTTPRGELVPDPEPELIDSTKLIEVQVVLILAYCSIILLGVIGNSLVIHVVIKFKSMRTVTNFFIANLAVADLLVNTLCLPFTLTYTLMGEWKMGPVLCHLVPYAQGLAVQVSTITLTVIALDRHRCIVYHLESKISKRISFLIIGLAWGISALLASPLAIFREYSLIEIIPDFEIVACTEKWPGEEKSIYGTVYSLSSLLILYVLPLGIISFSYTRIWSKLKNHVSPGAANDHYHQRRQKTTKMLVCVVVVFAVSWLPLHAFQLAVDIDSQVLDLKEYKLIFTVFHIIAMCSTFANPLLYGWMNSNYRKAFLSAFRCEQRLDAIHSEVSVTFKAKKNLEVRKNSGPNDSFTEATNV
For the compound `N#CCOc1ccc(C2=NO[C@@H]3[C@@H]4C[C@@H]([C@H]5C(=O)N(c6ccc7c(c6)OCO7)C(=O)[C@@H]45)[C@H]23)cc1`, the inhibition (in general, the relative decrease from the control value, in per cent) is 3.09%.

Take `Nc1nonc1-c1nc2ccccc2n1Cc1ccc(F)cc1`: the inhibition was 18.1% (active).

Take `Cc1cccc2cc(CN(Cc3ccc4c(c3)OCO4)Cc3nnnn3C3CCCC3)c(=O)[nH]c12`: the inhibition is -0.14%.

On to `Cc1ccc(Cn2c(NC(=O)c3ccco3)nc3ccccc32)cc1`, for which the inhibition is 15.8%.

Consider `CCCC(=O)Nc1ccc(Cl)c(NC(=O)c2ccc(Br)o2)c1`, for which the inhibition was -1.21%.

On to `C/C(N)=C(/C#N)C(=O)COC(=O)c1cc(-c2ccc(C)cc2)nc2ccccc12`, for which the inhibition was -0.91%.

Consider `COc1cc(/C=C/C(=O)O)cc(S(=O)(=O)Nc2ccccc2SC)c1OC`, for which the inhibition was 1.33%.

Turning to `CCc1nc(Nc2ccc3nccnc3c2)c2oc3ccccc3c2n1`, the inhibition is -2.05%.

Consider `CC1CCCN(CCOCCOc2ccccc2-c2ccccc2)C1` (stereo not given), for which the inhibition is 10.5%.

For the compound `O=C(CC1CCCCC1)Nc1c2c(nn1-c1ccc(F)cc1)CS(=O)(=O)C2`, the inhibition was 21.6% (active).

With `COCCNC(=O)C(c1ccc(C)o1)N(Cc1ccccc1)C(=O)Cn1nnc2ccccc21` (stereo not given), the inhibition is 2.71%.

In the case of `O=c1c2ccccc2nc2n1C1(CCCCC1)Cc1ccccc1-2`, the inhibition was 21.2% (active).

Turning to `COc1ccc2[nH]c3c(=O)n(Cc4ccco4)cnc3c2c1`, the inhibition is 3.41%.

In the case of `CCc1cccc(NC(=O)CCC(=O)O)c1`, the inhibition is 1.58%.

Regarding `Cc1ccc(C(=O)N/C(=C/c2cccnc2)C(=O)O)cc1`, the inhibition is 2.3%.

Regarding `CC(C)n1c(C(O)c2ccccc2)nc2ccccc21` (stereo not given), the inhibition was 1.4%.

As to `CC(Nc1nc(N2CCCC2)nc2ccccc12)c1ccccc1` (stereo not given), the inhibition is 54.6% (active).

Take `COc1ccc(C(CC(=O)O)NC(=O)Cc2ccccc2)cc1` (stereo not given): the inhibition was 0.31%.

For the compound `Cc1cc2c(c(=O)n1C)C(C(C)C)C(C#N)=C(N)O2` (stereo not given), the inhibition was -0.27%.

As for `O=C(CNC(c1ccccc1)c1ccccc1)Nc1ccc(F)cc1`, the inhibition is 7.16%.

In the case of `COc1ccc(CCNC(=O)CSc2nnc(-c3cccc(F)c3)o2)cc1OC`, the inhibition was -1.35%.

`CCn1cc(CNC(=O)c2cc([N+](=O)[O-])c(C)c([N+](=O)[O-])c2)cn1`: the inhibition is 2.2%.

For the compound `N#Cc1c(N)nc2c3c(sc(=N)c2c1N)NC(=O)CC3c1ccccc1Cl` (stereo not given), the inhibition is 1.65%.

On to `COc1ccc(/C=C/C(=O)c2cc(Br)ccc(=O)c2O)cc1`, for which the inhibition is 5.15%.

On to `O=C(CCN1C(=O)c2ccccc2C1=O)Nc1ccncc1`, for which the inhibition is 1.5%.

Turning to `COCc1nc2ccccc2n1Cc1ccccc1Br`, the inhibition is 4.55%.

For `C/C(=N\Nc1ncc(Cl)cc1Cl)c1ccc(S(=O)(=O)NCc2ccco2)cc1`, the inhibition was 2.79%.

With `CCCCNC(=O)C1(c2ccc(OC)cc2)CCOCC1`, the inhibition was 3.6%.

As to `O=C(CSc1nc2ccccc2o1)N1c2ccccc2Sc2ccc(Cl)cc21`, the inhibition was 6.15%.

Regarding `Nc1nonc1-c1nc2ccccc2n1CCC(=O)O`, the inhibition was 3.2%.

With `COc1ccc(/C=N/NC(=O)c2ccccc2)cc1OS(=O)(=O)c1ccccc1`, the inhibition was 0.26%.

`CC1CCCCN1CC(=O)NCc1ccc2c(c1)OCO2` (stereo not given): the inhibition is 1.99%.

As for `CC(Sc1nc2ccccc2c(=O)n1Cc1ccco1)C(=O)c1ccccc1` (stereo not given), the inhibition is 6.17%.

With `C/C(=N\NC(=O)CNC(=O)C(c1ccccc1)c1ccccc1)c1ccc(C)cc1`, the inhibition is 1.86%.

Turning to `COC(=O)c1ccc(CSc2nc3cc(Cl)ccc3o2)cc1`, the inhibition is 21.5% (active).

Regarding `O=C(Cn1nc(CNc2ccc(Cl)cc2)[n+]2c1CCCCC2)c1ccc(Cl)cc1`, the inhibition is 0.53%.

As for `COc1cc(Cl)c(C)cc1NC(=O)[C@@H]1CCCN1C(=O)c1cccs1`, the inhibition was 6.63%.

For the compound `CCCc1cc(=O)[nH]c(SCc2cc(=O)oc3c(C)c(C)ccc23)n1`, the inhibition is 6.69%.

For `O=C(CN1C(=O)NC2(CCCCCC2)C1=O)NCc1cccs1`, the inhibition is -3.2%.

For `Cc1cccc(N2Cc3ccccc3C2=NC(=O)c2ccc(Cl)nc2)c1`, the inhibition is 1.24%.

As to `COc1ccc(/C(N)=N/OC(=O)CCCc2ccccc2)cc1`, the inhibition is 22.3% (active).

As for `COc1ccc(-c2nc3ccccc3n2CCC(C)C)cc1OC`, the inhibition is 19.5% (active).

Turning to `O=C(NCCOc1ccccc1)c1ccccc1`, the inhibition was 0.21%.

For `COc1ccc(C2CC(=O)Nc3sc(=N)c4c(N)c(C#N)c(N)nc4c32)cc1OC` (stereo not given), the inhibition was 86.1% (active).

Turning to `COc1ccc(C2c3c(C)nn(-c4ccccc4)c3NC(=O)N2c2ccccc2)cc1` (stereo not given), the inhibition was 0.06%.

As for `CCCCNC(=O)c1onc(CSc2cccc(OC)c2)c1C(=O)O`, the inhibition is 28% (active).

With `COc1ccccc1C(=O)Nc1ccc(NC(=O)c2ccco2)c(C)c1`, the inhibition was -1.27%.

With `CCCc1[nH]nc2c1C(c1c(C)nn(-c3ccccc3)c1Cl)C(C#N)=C(N)O2` (stereo not given), the inhibition is 0.27%.

As to `CCOc1ccc(NC(=O)CSc2nc3ccccc3c(=O)n2Cc2cccs2)cc1`, the inhibition is 1.51%.

With `Cc1ccc(S(=O)(=O)NNC(=O)Nc2cccc3ccccc23)cc1`, the inhibition is 1.93%.

As for `N#Cc1ccc(N2Cc3ccccc3/C2=N/C(=O)Nc2ccc(Cl)cc2)cc1`, the inhibition was 108% (active).

Regarding `CCCOC(=O)c1ccc(N2C(=O)c3ccccc3C2=O)cc1`, the inhibition was -1.24%.

On to `O=C(c1ccc(CSc2ccccc2)cc1)N1CCCCCC1`, for which the inhibition is 4.41%.

As to `CCCCCNC(=O)Cc1ccc(OC)cc1`, the inhibition is 20.3% (active).

For `O=C(Nc1nnc(C2COc3ccccc3O2)o1)c1ccc(F)cc1` (stereo not given), the inhibition was 7.93%.

`O=C(O)/C(=C/c1cccnc1)NC(=O)c1ccccc1`: the inhibition was 0.95%.

On to `O=C(NC1CC1)c1cccc(Br)c1`, for which the inhibition was 1.02%.

Consider `CCCCN(CC)C(=S)Nc1ccc2nc3n(c(=O)c2c1)CCCCC3`, for which the inhibition is 3.37%.

`COc1ccc(Cl)cc1-n1c(C)cc(C(=O)OCC(=O)N2CC(=O)Nc3ccccc32)c1C`: the inhibition is -0.44%.

Consider `Cc1nc2ccccc2cc1C(=O)N/N=C/c1ccc([N+](=O)[O-])cc1`, for which the inhibition is -0.48%.

For the compound `CC1CN(S(=O)(=O)c2ccc(C(=O)Nc3sccc3C(N)=O)cc2)CC(C)O1` (stereo not given), the inhibition is -0.61%.

Consider `O=C(Nc1nnc(SCc2ccc(Cl)cc2Cl)s1)C1COc2ccccc2O1` (stereo not given), for which the inhibition was -1.05%.

Take `Cc1cnc(NC(=O)CSc2nnc(-c3ccc(Cl)cc3Cl)n2N)s1`: the inhibition is 0.61%.

In the case of `Cc1ccsc1C(=O)N/N=C/c1ccc([N+](=O)[O-])cc1`, the inhibition was 1.67%.

For the compound `COc1ccc(/C=C(/CC(=O)Nc2ccc(C)cc2)c2nc3ccccc3s2)cc1`, the inhibition is 3.93%.

Turning to `Cc1ccc(S(=O)(=O)NCCSc2ccccc2)cc1[N+](=O)[O-]`, the inhibition is 13.3%.

Consider `Cc1ccccc1OCC(=O)Nc1nc(C)c(C(=O)N(C)C)s1`, for which the inhibition was 5.58%.

Regarding `N/C(=N\OC(=O)CCc1ccccc1)c1ccc(Cl)cc1`, the inhibition was 4.22%.

As to `COc1cc(C(=O)Nc2oc(-c3ccccc3)c(-c3ccccc3)c2C#N)cc(OC)c1OC`, the inhibition was 0.05%.

`Cc1ccc2[nH]cc(CCNC(=O)c3ccc([N+](=O)[O-])cc3)c2c1`: the inhibition is -0.38%.

Consider `Brc1ccc(-c2csc(N/N=C/c3ccc4c(c3)OCO4)n2)cc1`, for which the inhibition is -1.38%.

For `N=c1n(CCc2ccccc2)c2ccccc2n1Cc1ccccc1F`, the inhibition is 23.1% (active).

In the case of `CCC/C=C(\CCC)C(NC(=O)Cc1ccccc1)c1ccc(C(=O)OC)cc1` (stereo not given), the inhibition was 20.7% (active).

In the case of `O=C(NCc1cccnc1)c1cccnc1Sc1ccc(Cl)cc1`, the inhibition was -0.63%.

As to `CCN(CC)S(=O)(=O)c1cccc(-c2n[nH]c(=S)n2/N=C/c2ccc(C(=O)OC)cc2)c1`, the inhibition is -0.07%.

For `Cc1cc(C)c2c(-n3cccc3)c(NC(=O)OCc3ccccc3)sc2n1`, the inhibition is 24.7% (active).

As to `c1ccc2c(c1)OCC(CNc1ncnc3nc[nH]c13)O2` (stereo not given), the inhibition is -0.22%.

As for `CC12CN(Cc3ccccc3)CC(C)(CN(Cc3ccccc3)C1)C2=NO`, the inhibition is 28.4% (active).

In the case of `O=C(CCCCCNC(=O)c1ccccc1)N/N=C/c1ccccc1`, the inhibition was -0.13%.

Turning to `CCCC(C)C(=O)OCC(=O)Nc1c(Br)cc(C)cc1Br` (stereo not given), the inhibition is 3.68%.

As for `C=CCOC(=O)C1=C(C)OC(N)=C(C#N)C1c1ccc(F)cc1` (stereo not given), the inhibition is 7.81%.

Take `Cc1nn2c3ccccc3nc2n(C)c1=O`: the inhibition was 10.8%.

Consider `COc1ccc(NC(=O)c2cccc(NC(=O)c3ccco3)c2)c(OC)c1`, for which the inhibition was 3.21%.

Consider `O=C(Nc1c2c(nn1-c1ccc(F)cc1)CS(=O)C2)C12CC3CC(CC(C3)C1)C2` (stereo not given), for which the inhibition is 2.38%.

For `COc1cccc(NC(=O)Cc2ccc(C)cc2)c1`, the inhibition was 3.66%.

`COc1ccc(/C(N)=N/OC(=O)Cc2ccccc2)cc1`: the inhibition was 4.03%.

As for `CC(NC(=O)c1cccc2ccccc12)c1ccc2c(c1)CCCC2` (stereo not given), the inhibition is 5.32%.

Consider `O=C(Oc1ccccc1)Oc1ccc2c(c1)oc(=O)c1ccccc12`, for which the inhibition was 23.1% (active).

Consider `CN(C)S(=O)(=O)c1cc(NC(=O)CN2C(=O)NC3(CCCc4ccccc43)C2=O)ccc1Cl` (stereo not given), for which the inhibition is -4.1%.

With `CC(C)CNC(=S)NC(=O)c1ccc(Cl)cc1`, the inhibition was 6.88%.

Take `N=c1c2c(-c3ccccc3)c(-c3ccccc3)oc2ncn1Cc1ccco1`: the inhibition was 20.1% (active).

With `Cc1ccc(C(C(=O)NCc2ccco2)N(CC2CCCO2)C(=O)Cn2nnc3ccccc32)cc1` (stereo not given), the inhibition is 5.64%.

Regarding `CC(=O)NC(C)c1nc2ccccc2n1Cc1ccccc1F` (stereo not given), the inhibition is 2.02%.

`OCCCN1c2ccccc2Nc2nnc(-c3ccccc3)cc21`: the inhibition was 3.77%.

In the case of `O=C1CC(c2cccc(Cl)c2)CC(O)=C1C=Nc1ccccc1` (stereo not given), the inhibition was 18.4% (active).
